Laboratory results as given in PubChem BioAssay (EPA / NIEHS).
Where “and” joins values, the source holds several entries; their conditions need not be identical. Equal entries are not always repeated. Results filed as inconclusive are left out. Calls of active or inactive are those of the source. Rule for the calls: active = hit-call score of the fitted dose curve at least 0.9, where 1 is the maximum; inconclusive = response in the unintended direction; inactive = score below 0.9.

target: human Constitutive Androstane Receptor (CAR), NR1I3 (gene 9970) (UniProt Q14994); assay: NVS_NR_hCAR_Antagonist: NovaScreen (NVS) Nuclear Receptor Binding Assay for human Constitutive Androstane Receptor Antagonism (CAR) (AID 2283344)
Sequence (Q14994 whole entry, looked up): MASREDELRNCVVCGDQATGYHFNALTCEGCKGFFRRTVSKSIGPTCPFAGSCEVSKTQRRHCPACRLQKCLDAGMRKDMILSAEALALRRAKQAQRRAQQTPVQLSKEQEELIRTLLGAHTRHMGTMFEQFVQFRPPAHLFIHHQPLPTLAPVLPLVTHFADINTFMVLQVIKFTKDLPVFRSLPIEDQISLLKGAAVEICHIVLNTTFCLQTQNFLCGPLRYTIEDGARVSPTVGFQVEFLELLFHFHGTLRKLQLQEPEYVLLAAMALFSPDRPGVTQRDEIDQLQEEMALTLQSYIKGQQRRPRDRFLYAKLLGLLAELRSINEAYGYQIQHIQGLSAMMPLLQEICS
Experimental: NVS_NR_hCAR_Antagonist is a biochemical, single-readout assay that uses extracted gene-proteins in a cell-free assay. Measurements were taken 1 hour after chemical dosing in a 384-well plate.NVS_NR_hCAR_Antagonist is one of one assay component(s) measured or calculated from the NVS_NR_hCAR_Antagonist assay. It is designed to make measurements of fluorescent resonance energy transfer, a form of binding reporter, as detected with fluorescent resonance energy transfer signals by Time-Resolved Fluorescence Resonance Energy Transfer (TR-FRET) technology.Data from the assay component NVS_NR_hCAR_Antagonist was analyzed into 1 assay endpoint. This assay endpoint, NVS_NR_hCAR_Antagonist, was analyzed in the positive analysis fitting direction relative to DMSO as the negative control and baseline of activity. Using a type of binding reporter, loss-of-signal activity can be used to understand changes in the binding as they relate to the gene NR1I3. Furthermore, this assay endpoint can be referred to as a primary readout, because the performed assay has only produced 1 assay endpoint. To generalize the intended target to other relatable targets, this assay endpoint is annotated to the nuclear receptor intended target family, where the subfamily is non-steroidal.
Binding assays used specific radioligands (tritiated, iodinated) with non-radioactive competitive displacement ligands in agonist or antagonist protocols (as indicated) and various reference compounds and inhibitors to titrate specific binding to receptors and transporters. Most enzyme assays (CYPs, kinases, phosphatases, proteases, HDACs) used recombinant protein and specific substrates (fluorescence mostly, some colorimetric and radioactive) and inhibitors, followed by a biochemical separation of substrate and product. All assays for the biochemical HTS were initially run in duplicate at a single concentration (10 uM for CYP450 assays and 25 uM for all others). […] Each assay was run with positive and negative controls, and concurrent controls on every plate. The follow-up (secondary) screen tested active chemical-pairs in concentration series, as well as a few additional assays not tested in the primary screen, some selected negative inactives, and several cases re-run in the concentration series for confirmatory purposes.

SMILES | outcome | AC50
COC(=O)N(OC)c1ccccc1COc1ccn(-c2ccc(Cl)cc2)n1 | inactive | 
COP(N)(=O)SC (stereo not drawn) | inactive | 
CCCCOC(=O)c1ccccc1C(=O)OCCCC | inactive | 
CNC(=O)ON=CC(C)(C)SC | inactive | 
CCCN(CCC)c1c([N+](=O)[O-])cc(S(N)(=O)=O)cc1[N+](=O)[O-] |  | 526 nM (active) and 6.79 µM (active)
CCOP(=S)(OCC)SCn1c(=O)oc2cc(Cl)ccc21 | inactive | 
CO/C=C(/C(=O)OC)c1ccccc1Oc1cc(Oc2ccccc2C#N)ncn1 | inactive | 
CS/C(C)=N/OC(=O)N(C)SN(C)C(=O)O/N=C(\C)SC | inactive | 
CCCCC(CC)COC(=O)c1ccccc1C(=O)OCC(CC)CCCC (stereo not drawn) | inactive | 
CCCC1COC(Cn2cncn2)(c2ccc(Cl)cc2Cl)O1 (stereo not drawn) |  | 11.8 µM (active) and 25 µM (active)
C#CCOS(=O)OC1CCCCC1Oc1ccc(C(C)(C)C)cc1 (stereo not drawn) | inactive | 
Cc1ccc(-c2c(Cl)nc(C#N)n2S(=O)(=O)N(C)C)cc1 | inactive | 
CCNc1nc(Cl)nc(NCC)n1 | inactive | 
CON(C)C(=O)Nc1ccc(Cl)c(Cl)c1 | inactive | 
CCOC(=O)CC(SP(=S)(OC)OC)C(=O)OCC (stereo not drawn) |  | 18.6 µM (active)
O=C(O)COc1nc(Cl)c(Cl)cc1Cl | inactive | 
N#Cc1cc(Br)c(O)c(Br)c1 | inactive | 
COC(=O)c1ccccc1C(=O)OC | inactive | 
COc1ccc(C(c2ccc(OC)cc2)C(Cl)(Cl)Cl)cc1 | inactive | 
OC(c1ccc(Cl)cc1)(c1cncnc1)c1ccccc1Cl (stereo not drawn) |  | 25 µM (active)
CCON=C(CC)C1=C(O)CC(c2c(C)cc(C)cc2C)CC1=O (stereo not drawn) | inactive | 
CNC(=S)S | inactive | 
COc1nc(C)nc(NC(=O)NS(=O)(=O)c2ccccc2CCC(F)(F)F)n1 | inactive | 
